Source: ChEMBL document CHEMBL3988442, “University of Dundee, Small-Polar-MMV Screening Library” (2021)
Among all 48,000 compounds or so, about 13,000 (27%) showed an effect of 50% or more. The list shows a part of the results.

The compounds below were run on Wolbachia pipientis (assay: Anti-Wolbachia Cell-Based Screen). Conditions: 5 µM.
Assay type: functional
Parameters: scale not given: in the data most compounds retested in dose-response had high values

Structure (SMILES)	Percent Effect
Cc1nc(CO[C@@H]2CN(Cc3cnn(C)c3)[C@@H]3COC[C@@H]32)cs1.O=C(O)C(F)(F)F	-7.827%
Cc1cccc(S(=O)(=O)N2Cc3nccn3CC(CN(C)C)C2)c1 (stereo not given)	117.9%
CC(=O)N1Cc2ccccc2OC2(CCN(C(=O)C3CC3)CC2)C1	187.7%
Cc1cc(CCC(=O)N2CCOCC2)ccc1Br	7.033%
OC1CCCN(Cc2c(-c3ccco3)[nH]c3ncccc23)C1 (stereo not given)	-4.635%
O=C(O)C(F)(F)F.O=C(O)C(F)(F)F.c1ccc(CN2CCc3ncnc(-c4cccnc4)c3CC2)nc1	17.47%
Cc1nc(C2CCCN2C(=O)c2ccc(=O)n(C)n2)no1 (stereo not given)	4.232%
O=C(CC1CCCCC1)N1CCC(O)(C(F)(F)F)C1 (stereo not given)	-0.05196%
CC(C)(O)CCc1ccc(C(=O)NCCC2CCOC2)cc1 (stereo not given)	-23.58%
CC(NS(=O)(=O)N(C)C)c1cccc(-n2cccn2)c1 (stereo not given)	-7.408%
CCn1cc(CN2CCCC(COc3ccccc3F)C2)cn1 (stereo not given)	9.663%
O=C(CN1CCOC(CNc2cccnn2)C1)N1CCCCC1 (stereo not given)	113.9%
CNC(=O)COC1COC2(CCN(Cc3ccncc3F)CC2)C1.O=C(O)C(F)(F)F (stereo not given)	109.2%
O=C1CC(NS(=O)(=O)c2ccc(F)c(Cl)c2)CN1 (stereo not given)	135.6%
COc1ccc(CC(=O)Nc2c(C)nc(N3CCOCC3)nc2C)cc1	11.03%
Cc1cc(CN2CCN(C(=O)c3sccc3C(C)C)CC2)no1	-0.2452%
O=C(C[C@@H]1COC[C@H]2CN(Cc3ccc(F)cc3)C[C@@H]12)N1CCOCC1.O=C(O)C(F)(F)F	19.83%
CC(C)CNC(=O)[C@H]1CCS(=O)(=O)[C@@H]2CN(Cc3ccc(F)cc3)C[C@H]12.O=C(O)C(F)(F)F	118.4%
Cc1cc(CNC(=O)NCc2cccs2)no1	116.2%
O=C(Cn1ccc2ncccc2c1=O)N1CCCCC1	-19.73%
Cc1nnc(C(C)Nc2cccc(COCCOC(C)C)c2)o1 (stereo not given)	-13.05%
CCOCCNS(=O)(=O)c1ccc2c3c1CCCN3C(=O)CO2	17.61%

Structure (SMILES)	Percent Effect
COc1ccccc1OCc1cc(C(=O)N2CCS(=O)(=O)CC2)n[nH]1	-14.83%
Cc1noc(C)c1C(C)NC(=O)N1CCCN(C(=O)c2ccsc2)CC1 (stereo not given)	6.672%
CNC(=O)C1CCN(C(=O)NCc2ccc(C)n2C)CC1	-3.399%
CC(C)c1ncc2c(n1)CN(Cc1nc(-c3ccco3)no1)CC2	103.4%
Cc1c(F)cc(C(=O)O)cc1S(=O)(=O)Nc1ccc2c(c1)OCCO2	-12.89%
CN(CC1CCN(CCO)CC1)CC(O)c1ccc(F)c(F)c1 (stereo not given)	6.752%
CCCN1CCC(NC(=O)Nc2ccc(OC)c(OC)c2)CC1	8.494%
CC(C)C1C(=O)NCCN1C(=O)CCCc1nc(C(C)(C)C)no1 (stereo not given)	-23.49%
CCC(=O)N1CC[C@H]2[C@H](C[C@@H](Cn3cccn3)N2c2nccs2)C1.O=C(O)C(F)(F)F.O=C(O)C(F)(F)F	119.1%
N#Cc1cccc(Cl)c1NCCCc1nc(=O)[nH][nH]1	-19.22%
O=C(CC1OCCc2ccsc21)NCC1CC1 (stereo not given)	-1.416%
CN(c1ccc(C(C)(C)C)cc1)S(=O)(=O)c1cc(C(=O)O)cs1	-4.452%
COCCO[C@H]1CCN(C(=O)c2ccsc2)[C@H]1Cc1ccncc1	-3.115%
CC(C)OC(C)c1nnc(SCC(=O)O)n1-c1ccc(F)cc1F (stereo not given)	15.24%
COc1nn(C)cc1C(=O)NCC(=O)NCc1ccccn1	5.267%
O=C(CCN1CCOC(Cn2cccn2)C1)NC1CCCC1 (stereo not given)	3.251%
COC(=O)c1ccc(CNC(=O)Nc2ccc(=O)n(C)c2)cc1	12.29%
O=C(O)C(F)(F)F.c1cncc(N2CCOCC3(CCCN(c4nncs4)C3)C2)c1 (stereo not given)	-4.249%
CCOC1CCN(CCc2nc(-c3cccc(Cl)c3)no2)CC1	9.803%
N#Cc1ccc(S(=O)(=O)Nc2ccccc2C#N)cn1	-3.183%
CC(C)N1CCN(S(=O)(=O)c2ncn(C)c2Cl)CC1	22.53%
COc1cc(-c2n[nH]c(CN)n2)cc(OC)c1OC	105.2%

Structure (SMILES)	Percent Effect
COCCn1c2c(ccc1=O)CCN(C(=O)CC1CC1)CC2	117%
CSC1(CNC(=O)NCc2sccc2C)CCOCC1	-11.79%
CC(C)Oc1ccccc1CNC(=O)c1[nH]ncc1Br	24.22%
O=C(CCc1ccccn1)N1CCSC2(CCCCC2)C1	-3.003%
Cn1ncnc1NCc1ccc(F)cc1	113.5%
Cc1ccc(NS(=O)(=O)c2c[nH]c3ncccc23)nc1	17.74%
CCc1nnc(CN(C)c2nc(C3CCCC3)nc3c2cnn3C)o1	-12.86%
CN(Cc1cnccn1)CC1CCOc2ccccc2C1 (stereo not given)	5.577%
Cc1nsc(NC(=O)NC2(CN3CCOCC3)CCCCC2)n1	1.675%
O=C(O)C(F)(F)F.O=C(c1ccco1)N1CC[C@@H]2CN(C3CCOCC3)CCO[C@@H]2C1	107.9%
c1cnnc(N[C@@H]2CC[C@@H]3CN(Cc4ccc5cc[nH]c5c4)C[C@@H]32)c1	79.05%
CN(C)Cc1cnc(C2CCN(C(=O)c3cc(F)cc(F)c3)C2)[nH]1 (stereo not given)	116.9%
CCc1cc(N[C@@H]2C[C@H]3CC[C@@H]2C3)n2nccc2n1	3.761%
Cc1ccc(OCC(C)NS(=O)(=O)Cc2ccon2)cc1 (stereo not given)	103.4%
COCC(=O)NC1CCCN(c2ccc(C)cc2)C1=O (stereo not given)	11.31%
N#Cc1cc(N2CCC(CS(N)(=O)=O)CC2)c2ccccc2n1	3.151%
CC(C)CNc1nc(C(=O)/N=c2\[nH]nc(C(C)(C)C)s2)cs1	9.925%
O=S1(=O)C[C@@H]2[C@H](C1)N(Cc1cc(F)cc(F)c1)CCN2CCO	1.937%
COCCCC1CCCCN1Cc1cnn(C)c1C1CC1 (stereo not given)	18.85%
CC(=O)c1ccc(NC(=O)N[C@H](C(=O)O)C(C)C)cc1	99.56%
OC1(CN2CCCCC2)CCN(c2nccc(C(F)(F)F)n2)C1 (stereo not given)	108.3%
